Data published in PubChem BioAssay AID1259415 (National Center for Advancing Translational Sciences (NCATS), 2018).
Screen size: about 410,000 compounds; about 18,000 (4.4%) were called active. Inconclusive results (about 7%) are left out. Shown is part of a subset that was picked to be rich in actives. Unmarked numbers belong to inactive results. Rule as the data show it: active = activity change below about -60%; inconclusive = no clear call, values can overlap the other calls; inactive = above about -39%.

Assay: qHTS Assay for inhibitors of the human cytomegalovirus (HCMV)
Conditions: HFF cells, HCMV-luciferase reporter, 72 h; at 57.5 µM; stronger effect = lower value
How it was run: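 Compounds were evaluated in HFFs infected with an HCMV luciferase reporter virus (MOI 1 PFU/cell). Luciferase in lysates collected 72 h post infection served as the replication measure.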
% is scaled to controls: 0 for no effect and ±100 for the full control effect.

SMILES | activity change, negative = inhibition
CSc1ncnc2c1ncn2CC(=O)C1CCC2C3CCC4=CC(=O)CCC4(C)C3CCC12C (centres undefined) | -83% (active)
COc1ccc(-c2nc(Cn3c(=O)cc(C)c4c(C)nn(-c5ccccc5)c43)c(C)o2)cc1OC | 18.8%
CCN(CC)S(=O)(=O)c1ccc2c(c1)nc(CN(C)C(=O)Nc1ccc(Cl)cc1)n2C | 9.69%
COc1ccc(N2CCN(C(=O)c3c(C)oc4nc(C)nc(N5CCCC5)c34)CC2)cc1 | 18.7%
CCOC(=O)c1cc(OC(=O)c2ccccc2Cl)n(-c2ccccc2)n1 | -20.3%
CCCOc1ccccc1C1CC(=O)Nc2cc3c(cc21)OCO3 (centres undefined) | -61.8% (active)
CC(=O)N1C[C@@H](CO)[C@@H](N(C)C(=O)c2ccco2)C[C@H]1c1ccccc1 | -4.23%
CC(C)c1ccc(NC(=O)CN(C)S(=O)(=O)c2ccc3c(c2)c(=O)n(C)c(=O)n3C)cc1 | -106% (active)
Cc1ccccc1Cn1nc(C)c(NC(=O)c2cc(-c3ccc(F)cc3)on2)c1C | -10.2%
CCSc1ncc(Cl)c(C(=O)Nc2c(C(=O)c3ccccc3)oc3ccccc23)n1 | 12.8%
CCc1ccc(NS(=O)(=O)c2ccc3[nH]cc(C(=O)NCCc4cccc(C)c4)c(=O)c3c2)cc1 | 93.7%
O=C(CSc1oc(-c2ccccc2)nc1S(=O)(=O)c1ccc(Br)cc1)NC1CCCCC1 | 14%
O=C(CN1C(=O)S/C(=C\c2ccccc2Cl)C1=O)NC1C=CS(=O)(=O)C1 (centres undefined) | -66.8% (active)
CCc1ccc(S(=O)(=O)c2nnn3c2nc(N2CCN(CC)CC2)c2sccc23)cc1 | 9.37%
COc1ccccc1C(=O)NCCC(=O)N(C)Cc1cccnc1 | 0%
CC(C)(C)c1ccc(C(=O)NCC(c2ccc(Cl)cc2)N2CCOCC2)cc1 (centres undefined) | -1.98%
Cc1nc(-c2ccccc2C(C)C)nc(NCc2ccc(-c3cccnc3)cc2)c1C | 28%
COc1cc(Cl)c(C)cc1NC(=O)CSc1nnc(CN2CCCC2)o1 | -9.81%
Cc1cccc(C(=O)OC(C)C(=O)NC2CCCc3ccccc32)c1O (centres undefined) | -10.7%
Cc1ccc(-n2c(SCC(=O)N3CCC(C(=O)O)CC3)nc3ccccc3c2=O)cc1C | 6.85%
CCc1ccc(NC(=O)c2cc3c(=O)n(Cc4cccnc4)ccc3nc2C)cc1 | -20.1%
CCCC(=O)Nc1nnc(CC(=O)OCC)s1 | 69.6%
Cc1ccc(C)c(Oc2c(C(F)(F)F)oc3c(CN4CCN(C)CC4)c(O)ccc3c2=O)c1 | -2.3%

SMILES | activity change, negative = inhibition
O=C(Nc1cc(C(F)(F)F)ccc1Cl)c1nc2ccccc2nc1N1CCCCC1 | 10.2%
CCOC(=O)C1C(C)C(C(C)(C)C)N(S(=O)(=O)c2ccc(C)cc2)C1c1ccccc1 (centres undefined) | -77.2% (active)
COC(=O)c1ccccc1NS(=O)(=O)c1ccc2c(c1)CCCN2C(C)=O | -2.94%
Cc1ccc(NC(=O)N[C@H]2CC[C@@]34CCCN3C(=O)CCC[C@H]4C2Cc2ccccc2)cc1 (some centres undefined) | 26.8%
CCc1nnc(NC(=O)C2CCN(C(=O)c3ccccc3C)CC2)s1 | 17.6%
Cc1ccccc1OCC(=O)Nc1c(C(=O)Nc2ccccc2F)oc2ccccc12 | 11.7%
COc1cccc(-c2nnc3n(CCc4ccccc4)c(=O)c4ccccc4n23)c1O | 2.64%
COC(=O)CC1Oc2ccccc2-n2cc(-c3ccccc3)nc21 (centres undefined) | -14.2%
O=C(NN=CC=Cc1ccccc1)C(O)C(O)C(=O)NN=CC=Cc1ccccc1 (centres undefined) | -99% (active)
Cc1nn(-c2ccccc2)c2c1C(c1cccc([N+](=O)[O-])c1)N(c1ccccc1)C(=O)N2 (centres undefined) | -9.36%
O=C(O)c1c(CNCc2cccc(F)c2)c2ccccc2n1Cc1ccccc1 | 8.63%
COc1cc(NC(=O)c2cc3ccc4cccnc4c3[nH]2)cc(OC)c1OC | 65%
COc1ccc(OC)c(-c2csc(-c3c(N)c(C(=O)c4ccccc4)n4ccccc34)n2)c1 | 5.78%
COc1ccccc1NC(=O)CN(c1ccccc1OC)S(=O)(=O)c1ccccc1 | -93.1% (active)
COc1ccc(C(=O)Oc2cc(/C=N/NS(=O)(=O)c3ccc(C)cc3)ccc2OC)cc1 | -102% (active)
COCCn1c(CN2CCC(Cc3ccccc3)CC2)nc2c1c(=O)n(C)c(=O)n2C | -64.7% (active)
CC(=O)N1CCc2c(sc(NC(=O)CCS(=O)(=O)c3ccc(C)cc3)c2C(N)=O)C1 | 5.61%
COC(=O)C1CCN(C(=O)NC2CC(=O)N(c3ccc4c(c3)OCCO4)C2)CC1 (centres undefined) | -8.55%
CCOC(=O)c1c(C)[nH]c(C)c1S(=O)(=O)N1CCCC(C(=O)NCc2ccccc2Cl)C1 (centres undefined) | -15.8%
Cc1oc2c(c1C(=O)N1CCOCC1)C(=O)c1ccccc1C2=O | -101% (active)
COc1ccc(NC(=O)c2sc3nc[nH]c(=O)c3c2C)cc1 | 52.3%
O=C(NN1C(=O)C2CCCCC2C1=O)c1ccco1 (centres undefined) | 3.07%
COc1cccc(-n2cc(C(=O)NCc3cccc(Cl)c3)c3ccccc3c2=O)c1 | -23.6%

SMILES | activity change, negative = inhibition
CC(C)N(Cc1ccccc1)C(=O)COC(=O)c1ccccc1SCC(=O)N1CCCC1 | -8.52%
C=C(C)C1CC=C(C)/C(=N\NC(=O)CNc2ccccc2OC)C1 (centres undefined) | -21.5%
CC(C)Nc1ncnc2c1nnn2Cc1ccccc1 | 45.3%
COc1ccc(C2Nc3ccccc3C(=O)N2c2ccc(Cl)cc2)cc1Cn1cc([N+](=O)[O-])cn1 (centres undefined) | 8.39%
CCc1nc2cccnc2n1-c1ccc(C(=O)O)cc1 | -6.51%
NN=C(NN=Cc1ccccc1)c1ccccc1 | 49.5%
CCc1nccn1S(=O)(=O)c1cc(Br)ccc1Br | 3.85%
COC(=O)c1ccc(NC(=O)c2ccccc2NS(=O)(=O)c2ccccc2)cc1 | -105% (active)
Fc1ccc(OCc2nn3c(Cn4nnc5ccccc54)nnc3s2)cc1 | -1.96%
CCOc1ccccc1NC(=O)Cn1nnc(C(=O)Nc2ccc(C)c(C)c2)c1N | -18.4%
CCOc1ccc(N2C(=O)CN(c3cccc4ccccc34)C2=S)cc1 | 28.1%
Cc1ccc(C)c(NC(=O)C2CCCN(S(=O)(=O)c3cn(C)cn3)C2)c1 (centres undefined) | 44.9%
CCc1ccccc1NC(=O)N1CCN(C(=O)c2nsc3ccccc23)CC1 | 0% (active)
CSc1ccc(CCNC(=O)c2cc(C)nc3c2c(C)nn3-c2cccc(F)c2)cc1 | 30.7%
COc1ccccc1C(=O)OCC(=O)NCCNC(=O)COC(=O)c1ccccc1OC | -25.9%
C[C@]12CC[C@H](O)CC1=CCC1C2CC[C@@]2(C)C1CC[C@@H]2NC(=O)CCC(=O)O (some centres undefined) | -2.14%
CCc1ccc(NC(=O)CCS(=O)(=O)c2cc3c(cc2Cl)NC(=O)CO3)cc1 | 4.24%
Cc1cccc(NC(=O)Cn2c(=O)n(CCC(C)C)c(=O)c3cccnc32)c1 | 28.9%
O=C(Nc1ccccc1Br)c1cc(CN2CCCC2)on1 | 27.2%
FC(F)(F)c1nnc2c3ccccc3c(Cl)nn12 | -86.4% (active)
N#C/C(=C(/O)COC(=O)COc1ccc(Cl)cc1)c1nc2ccccc2[nH]1 | -101% (active)
COc1cccc(CNC(=O)C2CCC(CNS(=O)(=O)c3cccs3)CC2)c1 (centres undefined) | -3.87%
CCCCc1cc(=O)oc2c(C)c(OCC(=O)N3CCC(C(N)=O)CC3)ccc12 | -17.9%

SMILES | activity change, negative = inhibition
CCOc1ccc(-c2n[nH]c3c2C(c2ccccc2OC)N(c2ccc(Br)cc2)C3=O)cc1 (centres undefined) | 21.3%
CCc1ccc(NC(=O)c2nn(-c3ccc(C)cc3)c(=O)n(C)c2=O)cc1 | -12.5%
CC(=O)Nc1c2c(nn1-c1ccc(C)cc1C)CS(=O)C2 (centres undefined) | 0%
CCS(=O)(=O)c1ccc2c(c1)N(S(=O)(=O)c1ccccc1)CC(C(=O)O)O2 (centres undefined) | 4.24%
O=Nc1c(O)cc(O)c2ccccc12 | 13.3%
CCOc1ccccc1NC(=O)CSc1ncc(S(=O)(=O)c2ccc(C(C)(C)C)cc2)c(=O)[nH]1 | -2.52%
CCN(CC(=O)Nc1cccc(S(N)(=O)=O)c1)Cc1nc2ccccc2c(=O)[nH]1 | -27.6%
O=C(CN1c2ccccc2S(=O)(=O)c2ccccc21)Nc1cccc(C(F)(F)F)c1 | 14.4%
COc1ccc(NC(=O)NCCN2CCN(c3ccc(C)cc3)CC2)c(Cl)c1 | 14.9%
O=C(Nc1ccccc1Cl)/C(Cl)=C(\Cl)S(=O)c1ccccc1 (centres undefined) | -100% (active)
O=C(Nc1ccc(O)c(-c2nc3ccccc3o2)c1)c1ccc(-c2cccc(Cl)c2)o1 | 11.5%
CCOC(=O)C1=NOC(Cn2cc(C(C)=O)c(=O)[nH]c2=O)C1 (centres undefined) | 10%
Cn1c(=O)c2c(nc(NCCc3ccccc3)n2Cc2ccccc2Br)n(C)c1=O | 6.41%
CCOC(=O)c1cc2c(n(-c3ccc(C)cc3)c1=O)CCCC2=O | -27.5%
CCOc1ccc(CCNC(=O)c2c(C)oc3ncn(C)c(=O)c23)cc1 | -13.7%
CCOc1ccc(NC(=O)c2c(NCc3cccc(OC)c3OC)sc3c2CCC3)cc1 | 13%
COc1ccc2c(c1)CC[C@@H]1[C@@H]2CC[C@]2(C)C(=O)CC[C@@H]12 | -18.8%
Cc1cc(C)cc(NC(c2nnc(-c3cccc(F)c3)o2)c2ccc(F)cc2Cl)c1 (centres undefined) | -0.542%
Cc1nc2ccccc2nc(=O)c1NNc1ccc([N+](=O)[O-])cc1 | 4.07%
CC(C)S(=O)(=O)c1csc(NC(=O)Nc2ccc(Cl)cc2)c1Cl | -93.2% (active)
